# Key:
# Assay in all cases: PBM binding z-score (relative to random genomic background probes); higher = stronger binding; sequences stand for … in GC…GCGATTGACAGCGTAGAATGAAGG
# [1] = test system: FXR:RXRa (NR concentration 270 nM, RXRa partner concentration 90 nM)
# Procedure, shortened: (§1)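 Random background probes are the reference for binding z-scores. These scores derive from regression-normalized fluorescence on custom Agilent 4×180K protein-binding microarrays incubated 1 h with ligand-free nuclear receptor dimers. Binding was detected with antibodies against each partner (one per run).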
# [2] = test system: LXRa:RXRa (NR concentration 270 nM, RXRa partner concentration 90 nM)
# Procedure, shortened: as §1
# [3] = test system: LXRa homodimer (NR concentration 270 nM)
# Procedure, shortened: as §1
# [4] = test system: LXRb:RXRa (NR concentration 270 nM, RXRa partner concentration 90 nM)
# Procedure, shortened: as §1
# [5] = test system: LXRb homodimer (NR concentration 270 nM)
# Procedure, shortened: as §1
# [6] = test system: PPARa:RXRa (NR concentration 270 nM, RXRa partner concentration 90 nM)
# Procedure, shortened: as §1
# [7] = test system: PPARg:RXRa (NR concentration 180 nM, RXRa partner concentration 90 nM)
# Procedure, shortened: as §1
# [8] = test system: PPARg:RXRa 270nM:90nM, anti-RXR (NR concentration 270 nM, RXRa partner concentration 90 nM)
# Procedure, shortened: as §1
# [9] = test system: PPARg:RXRa 30nM:10nM, anti-RXR (NR concentration 30 nM, RXRa partner concentration 10 nM)
# Procedure, shortened: as §1
# [10] = test system: PPARg:RXRa 90nM:30nM, anti-RXR (NR concentration 90 nM, RXRa partner concentration 30 nM)
# Procedure, shortened: as §1
# [11] = test system: PPARg:RXRa DBDmut IVT, anti-RXR (DBD mutation: RXRa K156A/R161A, NR concentration 270 nM, RXRa partner concentration 90 nM)
# Procedure, shortened: as §1
# [12] = test system: PPARg:RXRa IVT, anti-PPARg (NR concentration 270 nM, RXRa partner concentration 90 nM)
# Procedure, shortened: as §1
# [13] = test system: PPARg DBDmut IVT, anti-PPARg (DBD mutation: PPARg1 K132A/R137A, NR concentration 270 nM)
# Procedure, shortened: as §1
# [14] = test system: PPARg homodimer (NR concentration 180 nM)
# Procedure, shortened: as §1
# [15] = test system: PXR:RXRa (NR concentration 270 nM, RXRa partner concentration 90 nM)
# Procedure, shortened: as §1
# [16] = test system: PXR homodimer (NR concentration 270 nM)
# Procedure, shortened: as §1
# [17] = test system: RARa:RXR (NR concentration 270 nM, RXRa partner concentration 90 nM)
# Procedure, shortened: as §1
# [18] = test system: RARa homodimer (NR concentration 270 nM)
# Procedure, shortened: as §1
# [19] = test system: RARb:RXRa (NR concentration 270 nM, RXRa partner concentration 90 nM)
# Procedure, shortened: as §1
Sequence,PBM binding z-score [1],PBM binding z-score [2],PBM binding z-score [3],PBM binding z-score [4],PBM binding z-score [5],PBM binding z-score [6],PBM binding z-score [7],PBM binding z-score [8],PBM binding z-score [9],PBM binding z-score [10],PBM binding z-score [11],PBM binding z-score [12],PBM binding z-score [13],PBM binding z-score [14],PBM binding z-score [15],PBM binding z-score [16],PBM binding z-score [17],PBM binding z-score [18],PBM binding z-score [19]
CGAACTAGGTCACCAGTACAGTGAAGAGGTTGGA,3.77,2.35,0.174,1.82,0.0155,4.77,8.77,7.17,5.27,6.88,8.41,8.76,1.75,2.54,1.59,-0.139,2.65,0.527,3.98
CGAACTAGGTCAAAGGACAGTGGAAGGCGACGTA,3.72,2.62,-0.0912,1.47,-0.761,5.49,9.71,8.34,8.02,9.05,8.19,8.49,1.31,1.21,0.947,-0.227,1.74,0.262,3.93
CGAACTAGGACAAAGGACAGTGAAAGGCGACGTA,-0.156,-0.553,-0.411,-0.765,-0.967,2.45,5.34,5.78,3.93,5.64,4.53,4.05,-0.402,0.327,-0.405,-0.257,-0.272,-0.328,1.12
CGATCTAGGTCAAAGGACAGTGAAAGGCGACGTA,4,2.77,-0.0244,1.53,-0.237,5.27,10.3,8.3,8.39,9.24,7.67,8.1,1.86,2.2,0.913,-0.421,2.13,0.262,3.79
CGAACTACGTCAAAGGACAGTGAAAGGCGACGTA,-0.5,-0.431,-0.3,-0.675,-0.597,0.0872,1.15,1.53,0.179,1.25,-0.332,-0.152,-0.567,-0.204,-0.445,-0.202,-0.353,-0.431,1.14
ATATGTAGGTTAGGGTCACTCAGAAAGTAGGGAA,4.33,3.26,0.67,3.89,1.47,5.51,7.42,6.49,3.96,6.11,6.7,6.76,1.93,3.25,3.88,1.5,4.51,1.73,3.8
ATATGTCGGTTAGGGTCATTCAGAAAGTAGGGAA,4.73,3.97,1.11,4.09,2.21,4.78,3.57,3.71,1.57,3.07,2.03,3.18,2.25,3.91,4.88,2.06,5.07,1.86,3.32
ATATGTATGTTAGGGTCATTCAGAAAGTAGGGAA,4.58,3.8,1.34,4.19,1.46,4.84,4.3,3.99,1.85,3.4,2.61,3.27,2.23,2.64,4.24,1.37,4.82,1.45,3.15
ATATGTAGGTTAGGGACATTCAGAAAGTAGGGAA,0.703,0.638,0.29,0.442,0.526,2.39,3.98,2.82,1.2,2.33,6.18,5.89,1.59,0.688,0.115,0.777,0.618,1.69,1.04
CGAACTAGGTCACCAGGACATTGAAGAGGTTGGA,4.15,2.68,0.557,1.82,-0.284,5.35,8.44,7.05,4.88,6.35,7.89,8.55,0.336,1.53,1.66,0.175,2.53,0.511,4.21
ATATGTAGGCTAGGGTCATTCAGAAAGTAGGGAA,3.72,3.09,0.43,3.94,0.611,5.08,5.38,4.76,3.09,4.24,4.03,4.85,0.962,1.74,3.55,1.05,4.04,1.2,3
CGAACTAGGTCCAAGGACAGTGAAAGGCGACGTA,-0.44,-0.748,-0.421,-0.931,-1.24,0.459,1.53,2.19,0.583,1.69,0.968,1.2,-0.593,-0.32,-0.326,-0.337,-0.0342,-0.625,0.398
CGAACTAGGTCAAAGGACAGTGCAAGGCGACGTA,4.07,2.5,0.126,1.63,-0.463,5.41,10.3,8.27,8.02,9.07,7.81,8.11,-0.34,0.639,1.31,-0.108,2.14,-0.256,4.02
CGACCTAGGTCAAAGGACAGTGAAAGGCGACGTA,5.01,3.27,-0.141,2.32,-0.298,4.33,5.72,5.68,3.14,4.92,3.69,4,-0.949,1.74,1.42,-0.567,2.9,-0.132,4.05
CGAACTAGGTCAAACGACAGTGAAAGGCGACGTA,4.81,2.87,0.0143,2.12,0.102,5.14,8.27,6.9,5.2,7.3,8.02,8.26,0.569,1.9,1.19,-0.315,2.13,0.265,3.7

# Source: the supplement of paper PMC6555819
